Tg IFNy HTS – blocks Toxoplasma gondii growth in the presence of IFN-gamma; Toxoplasma gondii growth in IFN-gamma-treated host cells; hits give low values; activity change, negative = inhibition, % (test concentration not listed); 69,000 compounds, 3.8% hits; AID 1259416; in the data active means activity change below about -70%, passing the limit was not always enough;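 further: host cells are HeLa cells infected with Toxoplasma gondii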
Numbers without * were called inactive; ! = not active in a repeat. Many of the other results were omitted from the sample, so hits are more common in it than they were.

SMILES | Tg IFNy HTS
Cn1cc(CNCC2CCN(c3ncc(C(=O)NO)cn3)CC2)c2ccccc21 | -79*
O=C(NC1CCN(C(=O)CNCc2ccc3c(c2)OCO3)CC1)c1ccccc1F | 7
COc1ccccc1C1(CCNS(=O)(=O)N2CCCC2)CCOC(C)(C)C1 (stereo not drawn) | 3
CC(=O)N[C@H]1C[C@@H](c2cccc(Cn3cccn3)c2)O[C@@H](C(C)C)C1 | -2
Cn1ccc2c(-c3ccc(C(O)CN4CCOCC4)cc3)ccnc21 (stereo not drawn) | 5
FC(F)(F)c1cccc(NC(=S)Nc2ccccn2)c1 | -113*
Cc1ccc(CNC(=O)CN2C(=O)CCc3cc(S(=O)(=O)N4CCCCC4C)ccc32)cc1 (stereo not drawn) | -9
COc1ccccc1-c1ccccc1CN1CCN(S(=O)(=O)N2CCCC2)CC1 | 14
CC(=O)N1[C@H](CN2CCCC2)C[C@H]2CN(C(=O)c3ccco3)CC[C@H]21 | -4
CCOC(=O)c1cccc(NC(=O)c2ccncc2)c1 | 26
COc1ccc(-c2nc(C)c(CCNC(=O)C(=O)Nc3c(C)cccc3C)s2)cc1OC | -15
CN(C)Cc1cc(-c2ccc(CNC(=O)c3cc(C(C)(C)C)nn3C)cc2)nn1C | -59
O=C(CCC1C(=O)Nc2ccccc21)Nc1nnc(C2CCCCC2)s1 (stereo not drawn) | 6
Cc1csc(NC(=O)CN2C(=O)CCc3cc(S(=O)(=O)N4CCC(C)CC4)ccc32)n1 | -93*
C[C@@H]1CN([C@@H](C)CO)C(=O)c2cc(NS(=O)(=O)c3cn(C)cn3)ccc2O[C@@H](C)CCCCO[C@@H]1CN(C)C(=O)Nc1ccc(C(F)(F)F)cc1 | 45
COc1ccc(CNc2nc(-c3nnc(-c4cccc(Cl)c4)o3)nc3ccccc23)cc1 | -67
O=C(Nc1ccc(F)cc1F)c1cccc(CN2CCNC(=O)C2CCO)c1 (stereo not drawn) | 333
CCN1CC(Cn2ccnc2-c2cccc3nonc23)CC1=O (stereo not drawn) | -41
CC(C)(C)c1cc(/C=C(\C#N)C(N)=S)cc(C(C)(C)C)c1O | -74*
CCOc1ncccc1CNC(=O)c1cc(NC(C)=O)ccc1Cl | -39
CCCC(=O)Nc1ccc(-c2nc(Cn3nc(C)cc3C)c(C)o2)cc1 | 7
COc1cc(OC)c(NC(=O)NCC(c2cccnc2)c2c[nH]c3ccccc23)cc1Cl (stereo not drawn) | 8
CC(C)(C)CC(C)(C)c1ccc(OCCOCC[N+](C)(C)Cc2ccccc2)cc1 | -78*!
N#C/C(=C1/SCC(c2ccccc2Cl)S1)n1ccnc1 (stereo not drawn) | 8
Cc1[nH]cnc1-c1nccn1Cc1cnn(Cc2ccccc2)c1 | 0
SMILES | Tg IFNy HTS
COc1ccc(-c2ccc3[nH]nc(N)c3c2)cn1 | -73*
CCc1cnc(N2C[C@H]3C[C@H](C(=O)Nc4ccccc4)[C@@H](C2)O3)nc1 | 16
CCN1c2cc(C)ccc2-n2cccc2C12CCN(C(=O)NC(C)C(=O)OC)CC2 (stereo not drawn) | 63
Cc1ccc(CN2C[C@@H](C(=O)N(C)C)C[C@@H]3OCC[C@@H]32)o1 | -2
CCCCCc1nc(N)c(C#N)c(-c2ccco2)c1CCCC | -91*
O=C(O)CS(=O)(=O)/C=C/c1ccccc1 | -4
COc1ccc(CN(C)C[C@@H]2OCCCC[C@@H](C)Oc3ccc(NC(=O)C4CCCCC4)cc3C(=O)N([C@@H](C)CO)C[C@H]2C)cc1 | -3
Cc1noc(C)c1CN(C)Cc1cc2n(n1)CCCNC2 | 4
CCN(CC)c1ncnc2c1cnn2CC(=O)NCc1ccccc1Cl | 124
CC(C)(C)CC(Nc1nc(-c2cccnc2)nc2c1CNC2)c1cccnc1 (stereo not drawn) | -18
Cc1nc(-n2cnnc2)ccc1-c1cccc(Cl)c1Cl | -84*
c1ccc(-c2ccc3c(n2)CCc2ccccc2-3)cc1 | 225
Cc1cc(C(=O)Nc2ccc(S(N)(=O)=O)cc2)no1 | -87*
O=C1COc2cc3c(cc2N1)NC(=O)CC3c1nccs1 (stereo not drawn) | -1
C[C@]12CCC3c4ccc(OS(=O)(=O)O)cc4CCC3C1CC[C@H]2O (stereo partly drawn) | 9
c1cnc(Oc2ccc(C3NCCc4[nH]cnc43)cc2)nc1 (stereo not drawn) | -50
Cc1cc(C(=O)NCc2csc(-c3ncccn3)n2)c2cccc(C)c2n1 | -66
Cc1ccc(CN(C(=O)c2cc(=O)[nH][nH]2)C2CC2)s1 | -15
CC(=O)Nc1ccc(S(=O)(=O)N2CCOC(Cn3ccnc3)C2)cc1 (stereo not drawn) | 50
COc1ccc(CNC(=O)CC2N=C3c4ccccc4N=C(SCc4cccc(F)c4)N3C2=O)cc1 (stereo not drawn) | -8
CCCCN(C)C(=O)c1ccc2ccc(N3CCN(CC4CC4)CC3)n2c1 | 20
CC(C)CCN1C2(CCN(Cc3nccs3)C2)c2ccccc2S1(=O)=O (stereo not drawn) | -96*
Cn1nnc2c1C(COCc1ccccc1)CN(C(=O)C(C)(C)C)C2 (stereo not drawn) | -9
Cc1ncc(CO)c(CN2CCCC2c2ccccn2)c1O (stereo not drawn) | 43
